In PubChem BioAssay one finds composite z-score, z-score and composite Z-score data, which are given here for six molecules.

The test system of assay [1] is Human papillomavirus type 1a protein E7 (residues 44-93). Briefly: HPV1a E7 fragment binders on microarrays, primary screen, biochemical, small-molecule microarray, residues 44-93, 635 nm fluorescence (AID 1108).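 Further: E7 fragment applied at 1 µg/mL in TBST for 1 h at 4 C; score combines spot fluorescence with its signal to noise ratio.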 Particulars: small-molecule microarray binding, fluorescence 635 nm; higher = more signal.
Assay [2] in a line: modulators of HCV replicon luciferase signal, primary screen, HCV replication inhibitor project, Huh7 cells, luciferase reporter (AID 1109).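 Further: huh7 hepatoma cells harbouring a luciferase neomycin HCV replicon reporter; luciferase luminescence as measure of HCV replicon replication; test concentration not given here.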 Particulars: 48 h, higher = more signal.
The target in assay [3] is Left-right determination factor 2 (Homo sapiens) (UniProt O00292). Description: LEFTY2 binders on small-molecule microarrays, primary screen, biochemical, small-molecule microarray, 635 nm fluorescence scan (AID 1110). The conditions noted are these: LEFTY2 binding, higher = more signal.
Left-right determination factor 2 (Homo sapiens), sequence (O00292 whole entry, looked up): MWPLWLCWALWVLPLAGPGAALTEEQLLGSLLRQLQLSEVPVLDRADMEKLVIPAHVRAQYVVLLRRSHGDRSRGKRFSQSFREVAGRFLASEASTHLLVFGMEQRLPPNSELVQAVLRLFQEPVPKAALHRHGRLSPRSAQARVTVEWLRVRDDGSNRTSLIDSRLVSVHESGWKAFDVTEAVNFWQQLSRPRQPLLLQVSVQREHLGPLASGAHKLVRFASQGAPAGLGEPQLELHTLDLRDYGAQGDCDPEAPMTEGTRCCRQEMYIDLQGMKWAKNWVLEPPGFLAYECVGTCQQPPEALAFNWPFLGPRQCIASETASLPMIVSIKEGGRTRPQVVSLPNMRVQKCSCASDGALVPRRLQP
The target in assay [4] is Calmodulin-1 (Homo sapiens) (UniProt P0DP23). Description: CALM1 binders on microarrays, EGTA buffer, profiling panel, biochemical, small-molecule microarray, Cy5-labelled CALM1 (AID 1111).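 Further: labelled calmodulin applied in Tris saline Tween buffer holding calcium plus EGTA and DTT.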 Particulars: Cy5-CALM1 binding fluorescence, higher = more signal.
Assay [5] has the same target. Description: calcium-bound CALM1 binders on microarrays, profiling panel, artefact control for SMM control-protein annotation, biochemical, small-molecule microarray, Cy5-labelled CALM1, plus calcium (AID 1112).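 Further: score merges spot fluorescence with signal to noise from triplicate slides.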 The conditions noted are these: Cy5-CALM1 binding fluorescence, higher = more signal.
Assay [6] can be described thus: small-molecule microarray binders of probe aWnt5a, primary screen, biochemical, biotinylated probe, 635/667 nm fluorescence (AID 1113).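 Further: score merges 667 nm fluorescence intensity with signal-to-noise per printed feature.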 Particulars: higher = more signal.
Assay [7] in a line: small-molecule microarray binders of probe aShh, primary screen, biochemical, biotinylated probe, 635/667 nm fluorescence (AID 1114).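 Further: probe is biotin-labelled aShh protein from a stem cell growth factor screen; measures binding of labelled protein to compounds printed on the slide; score merges feature fluorescence at 667 nm with signal-to-noise.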 Particulars: higher = more signal.
Assay [8] can be described thus: small-molecule microarray binders of probe aNog, primary screen, biochemical, biotinylated probe, 635/667 nm fluorescence (AID 1115).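 Further: probe is biotinylated aNog protein used at 0.15 µg/mL for 1 h at 4 C; z-score combines 667 nm fluorescence of each spot with its signal to noise.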 The conditions noted are these: higher = more signal.
Assay [9] addresses Torsin-1A-interacting protein 1 (Homo sapiens) (UniProt Q5JTV8). Description: LAP1 binders from COS7 cell lysate, primary screen, small-molecule microarray, 635/667 nm fluorescence (AID 1116). Particulars: COS7-hLAP1 lysate binding, 635 nm fluorescence, higher = more signal.
Assay [10] has as its target Alpha-bungarotoxin (Bungarus multicinctus) (UniProt P60615). Description: alpha-bungarotoxin binders on microarray, profiling panel, artefact control for SMM control protein annotation, biochemical, small-molecule microarray, Alexa647 label, 635/667 nm fluorescence (AID 1117). Particulars: alpha-BTX-A647 binding fluorescence, higher = more signal.
The next assay addresses Albumin (Bos taurus) (UniProt P02769). Description: bovine serum albumin binders on microarray, profiling panel, artefact control for SMM control protein annotation, biochemical, small-molecule microarray, Alexa647 label, 635/667 nm fluorescence (AID 1118).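 Further: score merges 667 nm emission intensity and signal-to-noise per printed compound spot.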 Particulars: BSA-A647 binding, fluorescence 635 nm, higher = more signal.
Assay [11] is described as follows: small-molecule microarray binders of probe aXIP, primary screen, biochemical, NeuroSMM set, 635/667 nm fluorescence (AID 1119).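 Further: probe is the protein aXip251-270 applied at 1 µg/mL to compound-printed slides; binding of probe to printed compounds measured as 667 nm fluorescence plus signal to noise.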 Particulars: higher = more signal, called active from +8 up or from −8 down.
Assay [12] can be described thus: small-molecule binders of probe aNOTCH3, primary screen, biochemical, small-molecule microarray, 635/667 nm fluorescence (AID 1120).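 Further: probe is a biotin-tagged antibody raised against NOTCH3 rather than NOTCH3 protein; score merges spot fluorescence near 667 nm with spot signal to noise.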 Particulars: higher = more signal.
Assay [13] is described as follows: small-molecule binders of probe aNOTCH2, primary screen, biochemical, small-molecule microarray, 635/667 nm fluorescence (AID 1121).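 Further: score merges feature fluorescence read at 667 nm with its signal to noise.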 The conditions noted are these: higher = more signal.
The target of assay [14] is Carbonic anhydrase 2 (Homo sapiens) (UniProt P00918). Description: CAII small-molecule binders, profiling panel, biochemical, small-molecule microarray, Alexa647-labelled CAII (AID 1122). Particulars: CAII-A647 binding fluorescence, higher = more signal.
The nature of assay [15]: COS7 lysate on small-molecule microarray, probe aHis, 635 nm (AID 1123).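 Further: z-score combines 667nm fluorescence intensity with signal-to-noise per printed compound spot.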 The conditions noted are these: COS7 cell lysate, fluorescence, higher = more signal.
Assay [16] is described as follows: compound binding in COS7 lysate, probe aLAP1, primary screen, cell lysate, small-molecule microarray (AID 1124).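 Further: lysate comes from COS7 cells expressing LAP1 and is applied at 0.3 µg/mL; score merges spot fluorescence near 667 nm with signal-to-noise over triplicate slides.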 The conditions noted are these: probe aLAP1, fluorescence, higher = more signal.
The next assay concerns Sam68 (KHDRBS1). Description: Sam68 small-molecule binders, primary screen, biochemical, small-molecule microarray, 635 nm fluorescence (AID 1125).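 Further: score merges 667 nm channel intensity with signal to noise over triplicate slides.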 The conditions noted are these: small-molecule microarray binding, higher = more signal.
In assay [17] the test system is Chordin-like protein 2 (CHRDL2). Description: CHRDL2 small-molecule binders, primary screen, biochemical, small-molecule microarray, 635 nm fluorescence (AID 1126).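 Further: printed compound slides probed with Chrdl2 protein at 4 µg/mL for 1 h at 4 C; score merges 667 nm emission intensity with signal to noise over three replicate slides.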 Particulars: small-molecule microarray binding, fluorescence 635 nm; higher = more signal.
For assay [18], the target named is Concanavalin-A (Canavalia ensiformis) (UniProt P02866). Briefly: ConA small-molecule binders, primary screen, artefact control for SMM control protein annotation, biochemical, small-molecule microarray, Alexa647 label, 635 nm (AID 1127).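 Further: z combines 667 nm emission intensity with signal-to-noise across three replicate slides.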 The conditions noted are these: ConA-A647 binding fluorescence, higher = more signal.
Concanavalin-A (Canavalia ensiformis), sequence (P02866 whole entry, looked up): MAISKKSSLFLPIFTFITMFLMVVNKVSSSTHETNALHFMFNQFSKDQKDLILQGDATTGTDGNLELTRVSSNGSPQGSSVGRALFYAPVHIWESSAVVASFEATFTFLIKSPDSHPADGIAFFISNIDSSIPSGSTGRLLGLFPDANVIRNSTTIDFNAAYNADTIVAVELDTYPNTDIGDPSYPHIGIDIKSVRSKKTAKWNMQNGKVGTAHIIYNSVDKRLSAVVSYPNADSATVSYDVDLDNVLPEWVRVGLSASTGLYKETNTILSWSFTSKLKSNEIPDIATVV

Molecules are shown by their SMILES. Active and inactive are the calls of the source.

Torsin-1A-interacting protein 1 (Homo sapiens), sequence (Q5JTV8 whole entry, looked up): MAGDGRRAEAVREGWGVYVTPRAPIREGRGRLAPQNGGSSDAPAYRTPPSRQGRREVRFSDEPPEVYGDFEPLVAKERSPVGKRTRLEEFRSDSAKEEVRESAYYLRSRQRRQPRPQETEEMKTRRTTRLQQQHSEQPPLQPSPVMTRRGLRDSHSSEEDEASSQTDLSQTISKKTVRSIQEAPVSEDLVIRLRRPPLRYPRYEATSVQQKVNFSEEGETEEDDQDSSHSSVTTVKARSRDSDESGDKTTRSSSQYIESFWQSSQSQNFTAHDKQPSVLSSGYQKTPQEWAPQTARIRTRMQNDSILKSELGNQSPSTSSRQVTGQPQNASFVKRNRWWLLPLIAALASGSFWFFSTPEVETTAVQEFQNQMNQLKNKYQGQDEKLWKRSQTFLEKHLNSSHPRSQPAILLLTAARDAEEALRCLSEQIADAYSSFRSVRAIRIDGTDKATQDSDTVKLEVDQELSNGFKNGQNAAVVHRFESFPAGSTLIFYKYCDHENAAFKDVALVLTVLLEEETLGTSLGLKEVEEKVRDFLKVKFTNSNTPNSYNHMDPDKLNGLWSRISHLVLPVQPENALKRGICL
Alpha-bungarotoxin (Bungarus multicinctus), sequence (P60615 whole entry, looked up): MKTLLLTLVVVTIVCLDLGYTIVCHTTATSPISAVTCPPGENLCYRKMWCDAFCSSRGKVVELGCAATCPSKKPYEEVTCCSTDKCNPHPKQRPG
Albumin (Bos taurus), sequence (P02769 whole entry, looked up): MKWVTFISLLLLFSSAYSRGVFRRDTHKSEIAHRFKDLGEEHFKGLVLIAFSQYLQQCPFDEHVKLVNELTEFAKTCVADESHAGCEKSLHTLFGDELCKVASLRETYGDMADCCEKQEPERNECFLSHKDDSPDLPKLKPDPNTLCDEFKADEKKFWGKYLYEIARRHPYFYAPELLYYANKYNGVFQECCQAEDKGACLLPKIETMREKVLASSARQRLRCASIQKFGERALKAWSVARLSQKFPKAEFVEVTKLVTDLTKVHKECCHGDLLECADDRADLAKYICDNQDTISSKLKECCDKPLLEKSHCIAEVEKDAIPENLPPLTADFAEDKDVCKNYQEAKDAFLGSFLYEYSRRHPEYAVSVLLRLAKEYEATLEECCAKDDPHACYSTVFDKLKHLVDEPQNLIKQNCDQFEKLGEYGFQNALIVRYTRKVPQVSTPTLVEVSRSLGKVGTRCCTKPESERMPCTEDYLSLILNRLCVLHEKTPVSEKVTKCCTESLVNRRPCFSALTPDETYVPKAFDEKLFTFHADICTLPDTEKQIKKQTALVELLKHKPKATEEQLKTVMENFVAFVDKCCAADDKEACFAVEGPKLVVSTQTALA

Consider `COC(=O)C(CC#Cc1ccc2c(c1)[C@]1(C(=O)N2)[C@H](c2ccc(O)cc2)N2[C@H](c3ccccc3)[C@H](c3ccccc3)OC(=O)[C@H]2[C@@H]1C(N)=O)C(=O)OC`, for which the composite z-score in assay [1] was -0.863; in assay [3] it was -0.91; in assay [4], -1.27; in assay [5], 0.842; in assay [6], -0.202; in [7], -0.352. The composite z-score in [8] was -0.263; in assay [9], -0.931; in assay [10], -1.83; in the assay with Albumin (Bos taurus) it was -0.999; in assay [12], -0.256; in assay [13], -0.118. The composite z-score in assay [14] is -0.669; in assay [15], -0.43; in [16], -0.404; in the assay with Sam68 (KHDRBS1) it was -1.43; in [17] it was -2.25; in [18] it was -1.3. In addition, the z-score in assay [2] was -0.32. Also, the composite Z-score in assay [11] is -0.421 (inactive).
Turning to `NC(=O)NCC#Cc1ccc2c(c1)[C@]1(C(=O)N2)[C@H](c2ccc(O)cc2)N2[C@H](c3ccccc3)[C@H](c3ccccc3)OC(=O)[C@H]2[C@@H]1C(=O)NC[C@H](O)c1ccccc1`, the composite z-score in assay [1] is -0.631; in [3] it was -1.67; in [4], -0.699; in assay [5], 0.827; in assay [6] it was -0.219; in assay [7] it was -0.276. The composite z-score in assay [8] was 0.241; in [9], -0.243; in [10] it was -2; with Albumin (Bos taurus), 0.233; in [12], -0.464; in [13], -0.122. Also, the composite z-score in [14] was -0.051; in assay [15], 0.327; in [16], 0.469; with Sam68 (KHDRBS1), -1.03; in assay [17], -1.12; in assay [18] it was -1.34. The z-score in [2] stood at 0.918. Moreover, the composite Z-score in assay [11] was -0.539 (inactive).
Regarding `COC(=O)[C@@]1(Cc2ccccc2)[C@H]2c3cc(C(=O)N(C)C)n(Cc4ccc(O)c(OC)c4)c3C[C@H]2CN1C(=O)c1ccccc1`, the composite z-score in [1] was 1.45; in [3], -0.276; in assay [4], 1.46; in [5], 1.17; in [6] it was 0.75; in assay [7] it was 0.16. For the same molecule, the composite z-score in [8] is -0.322; in assay [9], 0.141; in assay [10], 0.245; with Albumin (Bos taurus), 0.955; in assay [12] it was 0.808; in assay [13], -0.246. Besides, the composite z-score in assay [14] was 0.759; in assay [15] it was 2.17; in assay [16], 0.091; in the assay with Sam68 (KHDRBS1) it was 0.507; in assay [17] it was -0.629; in assay [18], 1.1. In assay [2], this molecule yielded a z-score of -2.56. Moreover, the composite Z-score in assay [11] is 0.403 (inactive).
As for `CN(C)CCCC[C@@H]1NC(=O)[C@H]2C[C@@H](C(=O)NCCCCCCNC(=O)CS)[C@@H](c3ccc(O)cc3)N2C1=O`, the composite z-score in assay [1] was 1.3; in [3], -0.603; in assay [4], -0.445; in assay [5], -0.107; in assay [6], -0.221; in [7], 0.194. In addition, the composite z-score was -0.541 in [8]; 2.53 in assay [9]; -0.945 in assay [10]; 0.468 with Albumin (Bos taurus); -0.159 in [12]; -0.14 in assay [13]. Also, the composite z-score in [14] was 0.802; in assay [15], 2.66; in [16], 0.957; in the assay on Sam68 (KHDRBS1), 0.457; in [17], -0.0412; in [18], -0.263. For the same molecule, the z-score in [2] stood at 0.344. The composite Z-score in assay [11] is -0.131 (inactive).
`CCOC(=O)C1=CCC(c2cccc(Cl)c2)O1` (stereo not given): the composite z-score is 0.377 in [1]; 0.005 in [3]; -0.314 in [4]; -0.571 in [5]; -0.0492 in [6]; 0.0796 in assay [7]. Further, the composite z-score was 0.59 in assay [8]; 0.291 in assay [9]; -0.383 in [10]; 0.581 with Albumin (Bos taurus); 0.0357 in assay [12]; -0.0651 in [13]. Further, the composite z-score in [14] is 0.181; in assay [15] it was 0.389; in assay [16] it was -0.064; in the assay with Sam68 (KHDRBS1), 0.609; in assay [17], -0.384; in assay [18], 0.16. Further, the z-score in assay [2] was -1.74. Further, the composite Z-score in assay [11] is -0.214 (inactive).
For the molecule `CC(C)c1ccc(NN2C(C(O)c3cccs3)C=CC3C(=O)N(c4ccccc4)C(=O)C32)cc1` (stereo not given), the composite z-score is 1.4 in assay [1]; -0.0393 in assay [3]; 2.29 in assay [4]; 0.795 in assay [5]; 0.0364 in assay [6]; -0.304 in assay [7]. Further, the composite z-score in [8] was 0.113; in assay [9], 0.789; in [10], 1.01; with Albumin (Bos taurus), 0.772; in [12] it was 0.319; in assay [13] it was -0.136. Moreover, the composite z-score in assay [14] is 0.76; in [15], 2.06; in [16] it was 0.665; in the assay on Sam68 (KHDRBS1) it was 1.31; in [17] it was -0.127; in [18], 1.13. For the same molecule, the z-score in [2] was -0.531. The composite Z-score in [11] was 0.302 (inactive).
